Data taken from PubChem BioAssay AID602440 (Sanford-Burnham Center for Chemical Genomics, 2012).
Hit rate of the full screen: of about 360,000 compounds, about 2,300 (0.64%) were called active. No stated cut-off is given here; in the data, active means inhibition mostly above about 40% (no sharp cut-off); inactive means mostly below about 27%. The sample as a whole holds a higher share of actives than the screen did.

biological target: Sentrin-specific protease 8 (Homo sapiens) (UniProt Q96LD8); assay: human SENP8 protease inhibitors, primary screen, biochemical, fluorescence, Nedd8 protein substrate, uHTS (AID 602440); details: recombinant SENP8, Nedd8 substrate fluorescence; at 20 µM; hits give high values
Sequence (Q96LD8 whole entry, looked up): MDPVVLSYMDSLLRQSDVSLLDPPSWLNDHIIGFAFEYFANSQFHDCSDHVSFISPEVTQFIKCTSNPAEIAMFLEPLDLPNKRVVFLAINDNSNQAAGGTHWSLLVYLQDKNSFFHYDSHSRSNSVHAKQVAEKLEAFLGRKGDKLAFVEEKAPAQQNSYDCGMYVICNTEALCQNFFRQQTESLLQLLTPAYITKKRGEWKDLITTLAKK

Compound | inhibition
CC(=O)Nc1ccc(OCCC[n+]2cccc(C(=O)[O-])c2)cc1 | 7.7% (inactive)
CC1CCN(c2ccc(C(=O)NCc3ccc4c(c3)OCO4)cc2[N+](=O)[O-])CC1 | 20.8% (inactive)
O=C(NCc1ccccc1Cl)NC(=O)c1csc([N+](=O)[O-])c1 | 6.1% (inactive)
CC(C)[C@H](NC(=O)OCc1ccccc1)C(=O)OCc1ccccc1 | 5.8% (inactive)
Cc1cc2c(C)nc(N/N=C/c3ccccc3)nc2o1 | -29.4% (inactive)
Cc1ccc(S(=O)(=O)NC(=O)COc2ccccc2C)cc1 | 12.8% (inactive)
COCCNC(=O)NC(=O)COC(=O)C1(c2ccc(Cl)cc2)CC1 | 6.8% (inactive)
CC1=NOC(=O)/C1=C\c1ccccc1 | 42.9% (active)
CCOCCCn1c(NN)nc2ccccc2c1=O | 34% (active)
O=C(C/C(=N\NC(=O)c1ccccc1Br)C(F)(F)F)c1cccs1 | 25.6% (inactive)
N#Cc1ccc(C(C(=O)NCc2ccccc2)n2c(=O)c(-c3ccco3)nc3ccccc32)cc1 (stereo unspecified) | -432% (inactive)
Cc1cccc2nc(CNc3ccc(F)cc3)cn12 | -86.7% (inactive)
O=C(CN(C(=O)c1nsc(Cl)c1Cl)c1cccc(F)c1)NC1CCCC1 | 4.4% (inactive)
O=[N+]([O-])c1ccc(C=Nc2ccc(Cl)cc2Cl)s1 | 69% (active)
Cc1ccc(-c2nn(-c3ccccc3)cc2/C=C/C(=O)Nc2cccc(S(N)(=O)=O)c2)cc1 | -81.3% (inactive)
O=C1Nc2ccc([N+](=O)[O-])cc2C1=Nc1cccc(CO)c1 | 65.6% (active)
Cn1c2c(c(=O)n(C)c1=O)C(c1ccc(O)cc1)Nc1ccccc1O2 (stereo unspecified) | 23% (inactive)
O=C(CCNS(=O)(=O)c1ccccc1)NCCSc1ccc(Br)cc1 | 9% (inactive)
O=C1CC(c2ccccc2)=NN1c1ccc([N+](=O)[O-])cc1 | 71.2% (active)
CCc1ccccc1NC(=O)c1ccc2c(c1)CCN2S(C)(=O)=O | 22.2% (inactive)
Cc1cccc(N(Cc2ccccc2)C(=O)c2ccccc2F)c1 | 10.3% (inactive)
COc1ccc(N(CC(=O)Nc2ccc(C)cc2C)S(=O)(=O)c2ccccc2[N+](=O)[O-])c(OC)c1 | 10.2% (inactive)
COCCNC(=S)N1CCC(NC(=O)C23CC4CC(CC(C4)C2)C3)CC1 | 8.9% (inactive)
CCOc1cc(/C=N/NC(=O)c2ccncc2)cc(Br)c1O | 19.2% (inactive)

Compound | inhibition
O=C(NC(=S)N1CCc2ccccc21)c1ccco1 | 11.3% (inactive)
COc1ccccc1CNC(=O)COC(=O)c1sc(C)nc1C | 17.6% (inactive)
CC[n+]1cc(C)ccc1/C=C/c1ccc(N(C)C)cc1 | 18.1% (inactive)
Cn1nc(C(F)(F)F)cc1-c1ccc(/C=C(\C#N)C(=O)c2cccc(C(F)(F)F)c2)s1 | -159% (inactive)
CC(C)(C)n1c(=O)[nH]c2c(c1=O)CCC2 | 16.6% (inactive)
O=S(=O)(Nc1ccc(-n2cnnn2)cc1)c1ccc(Cl)cc1 | 5.5% (inactive)
CCN(CC)CCCNC(=O)CCn1nc(-c2ccc(Cl)cc2)ccc1=O | 13.2% (inactive)
c1ccc(-c2c[nH]c(-c3ccccc3)c2)cc1 | -22% (inactive)
Cc1[nH][nH]c(=O)c1C(c1ccc(-c2ccc(Cl)cc2)o1)c1c(C)[nH][nH]c1=O | 63.5% (active)
CC1(C)C2CCC1(C)C(OC(=O)c1ccc(O)cc1)C2 (stereo unspecified) | 40.5% (active)
O=C(CCNC(=O)c1ccc([N+](=O)[O-])cc1)NC1CCCCC1 | 15.8% (inactive)
Cc1nc(SCC(=O)c2ccccc2)c([N+](=O)[O-])[nH]1 | 41.9% (active)
CSc1ncc(C(=O)NCCCc2ccccc2)c(C)n1 | -24.7% (inactive)
CC1CC2=C(CC1/C=N/NC(N)=S)C(C)(C)CCC2 (stereo unspecified) | 12.2% (inactive)
Oc1ccc(N=Cc2sc3ccccc3c2Cl)cc1 | 87.5% (active)
Nc1ncnc2c1ncn2[C@@H]1O[C@H](C(=O)N2CCCN(Cc3ccccc3F)CC2)[C@@H](O)[C@H]1O | 18.2% (inactive)
CN(C(=O)c1cccc(NC(=O)Cc2ccc([N+](=O)[O-])cc2)c1)C1CCC1 | 19.5% (inactive)
CCOC(=O)C1CCCN(C(=O)c2ccc(C)c(F)c2)CC1 (stereo unspecified) | 40.6% (active)
CCOC(=O)C1CCCN(C(=O)c2ccc(C)c(S(=O)(=O)N3CCCCC3)c2)C1 (stereo unspecified) | 4.6% (inactive)
CCc1ccccc1NC(=O)NCCN1CCCCC1 | 12.7% (inactive)
Cn1cccc1C(=O)N1CCc2ccccc2C1 | -0.8% (inactive)
Cc1ccc(S(=O)(=O)N(CC(=O)NN=C2CCN(C)CC2)c2ccc(F)cc2)cc1 | 10.4% (inactive)
O=C(Nc1ccc(C(=O)O)c(O)c1)c1ccccc1 | 43.3% (active)
Cc1ccc(C(=O)c2ccc(N3CCN(C)CC3)c([N+](=O)[O-])c2)cc1 | 47.4% (active)

Compound | inhibition
Cc1cc(C)n2nc(C(=O)OCC(=O)N(C)CC(=O)Nc3ccc(F)cc3)nc2n1 | 3.2% (inactive)
COc1cc(CN2CCCN(C)CC2)c([N+](=O)[O-])cc1OC | 11.8% (inactive)
COc1ccc(S(=O)(=O)n2cnc3ccccc32)c(C)c1 | 12.5% (inactive)
Cc1cccc(C)c1NC(=O)CNC(=O)C1CCCC1 | 11.2% (inactive)
Cc1ccc2nc(Nc3ncc4c(n3)CC(C)(C)CC4=O)nc(C)c2c1 | -28.2% (inactive)
CN(CC(=O)Nc1ccccc1Cl)C(=O)c1ccccc1SCC(=O)N1CCCC1 | 3.2% (inactive)
CC(C(=O)Nc1ccccc1-c1ccccc1)N1CCOCC1 (stereo unspecified) | 3.7% (inactive)
CN1CCN(S(=O)(=O)c2ccc(N3CCN(c4ccccc4O)CC3)c([N+](=O)[O-])c2)CC1 | 39.2% (active)
CCCc1ccc(C(=O)COC(=O)CN2C(=O)NC3(CCCCC3C)C2=O)cc1 (stereo unspecified) | 9.6% (inactive)
COc1ccc(Br)c(Cn2c(C)c(C(=O)NCc3cccs3)sc2=O)c1 | 3.5% (inactive)
CS(=O)(=O)N1CCN(c2ccc(C(=O)NC3C4CC5CC(C4)CC3C5)cc2[N+](=O)[O-])CC1 (stereo unspecified) | 13.8% (inactive)
CCC(=O)N1CCC(C(N)=O)(N2CCCCC2)CC1 | 23.1% (inactive)
CC(OC(=O)Cc1ccc(F)cc1)C(=O)N1CCc2ccccc21 (stereo unspecified) | -2.8% (inactive)
COC(=O)c1ccccc1NC(=O)C1CCN(C(=O)N2CCOc3ccccc32)CC1 | -37.2% (inactive)
COC(=O)Cn1c(=NC(=O)c2cc(OC)c(OC)c(OC)c2)sc2cc(OC)ccc21 | -398% (inactive)
Cc1cc([N+](=O)[O-])c(N2CCC[C@@H]2C(=O)O)c([N+](=O)[O-])c1 | 2.1% (inactive)
Cc1cc(C)cc(NC(=O)CCN2C(=O)c3ccccc3C2=O)c1 | 8.2% (inactive)
Cc1cc(C=O)c(C)n1-c1ccc(NC2CCCCC2)c([N+](=O)[O-])c1 | 56.6% (active)
Cc1ccc(CNS(=O)(=O)CCNC(=O)c2ccccc2)cc1 | 5.7% (inactive)
CCOC(=O)C(CC)Sc1ncnc2c1nnn2-c1ccc(F)cc1 (stereo unspecified) | 40.3% (active)
Cc1cc([N+](=O)[O-])c(NC2CCCCC2)c([N+](=O)[O-])c1 | 45.6% (active)
CC(C)CCNC(=O)C1CCC(CNc2c(N3CCC(C)CC3)c(=O)c2=O)CC1 (stereo unspecified) | 42.8% (active)
NC(=O)C1CCN(CC(O)CSc2ccc(F)cc2)CC1 (stereo unspecified) | 17% (inactive)
O=C(Cn1ccc(=O)[nH]c1=O)Nc1ccc(C(=O)O)c(O)c1 | 7.9% (inactive)

Compound | inhibition
OCc1n[nH]c(CO)n1 | 6.5% (inactive)
COC(=O)[C@]12CCCCC=C1N(Cc1ccc3c(c1)OCO3)C(=O)[C@H](CC(=O)NCc1cccs1)C2 | 19.5% (inactive)
CC(CCn1cccn1)NC(=O)CCc1nnc(CCc2ccccc2)o1 (stereo unspecified) | 7.6% (inactive)
Cc1ccc(N(C(=O)CC2NC(=O)NC2=O)C2(C(=O)NC3CCCC3)CCCCC2)cc1 (stereo unspecified) | 21.4% (inactive)
COC(=O)C(C)n1cnc2c(nnn2-c2ccc(F)cc2)c1=O (stereo unspecified) | 4.4% (inactive)
C=CCOc1ccc(C(=O)Nc2ccccc2C(=O)N2CCCC2)cc1 | 0.4% (inactive)
CCCCOc1ccc(C(=O)NCC(=O)OCC(=O)N2CCN(S(=O)(=O)c3ccc(C)cc3C)CC2)cc1 | 7.7% (inactive)
Nc1ncnc2c1ncn2[C@@H]1O[C@H](CNC(=O)[C@H](N)Cc2cccnc2)[C@@H](O)[C@H]1O | 6.7% (inactive)
CCOC(=O)C/C(C)=N\Nc1ccc([N+](=O)[O-])cc1[N+](=O)[O-] | 23.3% (inactive)
COc1ccccc1NC(=O)C1=C(C)Nc2nnnn2C1c1cccc(Br)c1 (stereo unspecified) | 6% (inactive)
Cc1nc2ccccc2n1C(=O)N1CCOCC1 | 11.5% (inactive)
O=[N+]([O-])c1ncc(Br)cc1Nc1ccccc1 | 22.6% (inactive)
Cc1nc2ccccc2n1CC(O)c1ccccc1 (stereo unspecified) | 0.7% (inactive)
CCOc1ccc(NC(=O)c2cccc3c2C(=O)N(CC2CCCO2)C3)cc1 (stereo unspecified) | 5.6% (inactive)
O=C(CSc1nnnn1C1CCCC1)Nc1ccc2c(c1)OCCO2 | 7% (inactive)
CN(CC(=O)NNC(=O)CNC(=O)c1ccccc1Cl)S(=O)(=O)c1ccc(Cl)cc1 | 10.1% (inactive)
O=C(COC(=O)c1ccc([N+](=O)[O-])o1)NC12CC3CC(CC(C3)C1)C2 | 35.1% (active)
Cc1cc(F)ccc1NC(=S)NCCc1ccccc1 | 8% (inactive)
CCOCCCNC(=O)c1c[nH]c2cc(C)ccc2c1=O | 5.8% (inactive)
COC(=O)C(C)N=Cc1ccccc1 (stereo unspecified) | 0.2% (inactive)
CC(C)c1nc2oc3c(N4CCN(C)CC4)ncnc3c2c2c1CCC2 | -130% (inactive)
CCCC1CCC(=NNC(=S)NCCc2ccccc2)CC1 (stereo unspecified) | 45.2% (active)
Cc1ccc(Nc2nc(CSc3nnc(-c4ccncc4)n3-c3ccccc3C)cs2)cc1 | 11.2% (inactive)
COC(=O)CNC(=O)c1ccc2c(c1)S(=O)(=O)c1ccccc1C2=O | 23.2% (inactive)
